Results: PubChem BioAssay AID504566 (NMMLSC, 2011)
Results with a measured potency or affinity are listed apart. Activity calls are given as the source filed them.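 The calls were made as follows: active = combined score above 52, rewarding potency beyond a set limit and curve height beyond a set limit; inactive = the rest.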

Molecular target: Broad substrate specificity ATP-binding cassette transporter ABCG2 (Homo sapiens) (UniProt Q9UNQ0)
Assay: inhibition of BCRP-mediated JC-1 efflux – Ig-MXP3 cells, flow cytometry, set 2, dose response (AID 504566)
Conditions: series mostly up to 50 µM; inhibition: at the top concentration

Chain of Broad substrate specificity ATP-binding cassette transporter ABCG2 (Homo sapiens) (Q9UNQ0 whole entry, looked up): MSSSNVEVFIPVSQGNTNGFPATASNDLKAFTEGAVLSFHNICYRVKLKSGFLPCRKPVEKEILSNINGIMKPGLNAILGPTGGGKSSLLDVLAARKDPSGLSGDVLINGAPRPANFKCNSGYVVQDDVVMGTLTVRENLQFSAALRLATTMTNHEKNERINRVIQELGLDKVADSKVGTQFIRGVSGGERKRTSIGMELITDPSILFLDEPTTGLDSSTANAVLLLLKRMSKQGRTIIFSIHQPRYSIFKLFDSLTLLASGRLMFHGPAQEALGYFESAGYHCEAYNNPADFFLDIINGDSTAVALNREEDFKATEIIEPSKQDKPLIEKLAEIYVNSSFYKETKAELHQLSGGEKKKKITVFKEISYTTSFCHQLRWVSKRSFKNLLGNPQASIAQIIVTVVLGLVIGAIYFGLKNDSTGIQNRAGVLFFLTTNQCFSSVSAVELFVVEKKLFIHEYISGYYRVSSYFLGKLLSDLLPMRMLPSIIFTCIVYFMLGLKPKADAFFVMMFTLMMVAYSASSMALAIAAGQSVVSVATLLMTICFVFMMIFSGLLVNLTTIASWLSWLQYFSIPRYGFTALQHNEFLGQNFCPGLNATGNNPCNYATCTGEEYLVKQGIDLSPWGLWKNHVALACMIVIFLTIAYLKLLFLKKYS

inhibition, inactive:
O=S(=O)(c1ccccc1)N1CCN(c2cc(-c3ccccc3)nc3cc(-c4cccc(Cl)c4)nn23)CC1 3.59%
CC(=O)N1CCN(c2c(C)c(C)nc3cc(-c4ccc(Cl)cc4)nn23)CC1 79.4%
Cc1nc2cc(-c3cccs3)nn2c(N2CCN(C(=O)c3ccco3)CC2)c1C 38.8%
